# In the library only some 2.2% were active in any assay of this set; here they are far more common.
# APP transl inh: inhibitors of APP translation via 5'UTR reporter, primary screen, APP 5'UTR luciferase, SH-SY5Y cells. SH-SY5Y APP 5'UTR-luciferase reporter, luminescence. inhibition, % at 2 µM. 0.82% of 190,000 active. AID 1285, 2008;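 active means inhibition above a set limit, derived from the sample mean plus 3 SD, cut at about 45% in these data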
# Ba/F3 V617F tox: reduced viability of JAK2V617F-dependent Ba/F3 cells, primary screen, JAK2V617F inhibitor project, cell-based, Ba/F3 EpoR-JAK2V617F, luminescence; ATP luminescence; 1.1% of 220,000 active; inhibition, % at 5.6 µM;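 active means inhibition above the campaign mean plus 3 SD over all tested compounds, cut at about 24% in these data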;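 further: cytokine-independent growth of Ba/F3 cells driven by EpoR plus mutant JAK2; 0% = DMSO-treated cells and 100% = JAK inhibitor I control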
# BaF3 tox: parental Ba/F3 cell viability inhibition, counter-screen for JAK2V617F inhibitor project, murine pro-B, CellTiter-Glo luminescence. inhibition, % at 5.6 µM. AID 1486, 2009. CellTiter-Glo ATP luminescence. 1.1% of 220,000 active;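 active means inhibition above a per-campaign cutoff, the mean inhibition of all tested compounds plus 3 SD, cut at about 27% in these data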;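 further: 0% = DMSO wells and 100% = JAK Inhibitor I control wells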
# KLF5 inh: KLF5 expression inhibitors, primary screen, DLD-1 cells, luminescence; DLD-1 KLF5 promoter-luciferase reporter; inhibition, % at 5 µM; 0.23% of 290,000 active;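 active means inhibition above a per-plate limit of that plate's mean compound inhibition plus 3 SD, cut at about 60% in these data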;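 further: 0% = DMSO wells and 100% = LY294002 at 200 µM; higher means less KLF5 promoter-driven luciferase light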
# aSyn 5UTR inh: MLPCN primary screen, SNCA 5' untranslated region. alpha-synuclein 5'UTR reporter, inhibitor activity. inhibition, % (tested at 7.5 µM). 0.82% of 300,000 active; in the data active means inhibition above about 60%;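 further: H4 neuroglioblastoma cells stably carrying SNCA 5'UTR luciferase fusion; 0% = DMSO wells and 100% = positive control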
# IEC-6 cytotox: cytotoxicity in IEC-6 intestinal epithelial cells, primary screen, cytotoxicity control for KLF5 inhibitor project, cell-based, luminescence. IEC-6 cytotoxicity, luminescence viability. inhibition, % at 5 µM. 0.78% of 290,000 active. AID 1825, 2009;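 further: 0% = plate median of test compound wells and 100% = cytotoxic reference compound wells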
# IEC-6 tox confirm: cytotoxic compounds in IEC-6 epithelial cells, confirmation, cytotoxicity control, cell-based, luminescence | AID 1907, 2009 | 63% of 1,900 active | shares compounds with IEC-6 cytotox | inhibition, % at 5 µM | IEC-6 rat intestinal epithelial viability;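 further: 0% = vehicle and 100% = reference cytotoxic drug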
# The depositor's hits bear a star; nt = not tested or not shown. Unless noted, no stated cut-off is given here; in the data, active means inhibition above about 22%; inactive means the rest.
SMILES,APP transl inh,Ba/F3 V617F tox,BaF3 tox,KLF5 inh,aSyn 5UTR inh,IEC-6 cytotox,IEC-6 tox confirm
COc1ccc(-n2cccc2/C=C2/NC(=O)N(c3cccc(Cl)c3)C2=O)cc1,-23,0,11,-32,-143,5,nt
C=CCn1c(SCc2c(C)noc2C)nc2ccccc2c1=O,94*,71*,72*,58,80*,83*,57*
CC1CCc2c(C(=O)Nc3cccc(-c4nn[nH]n4)c3)csc2C1 (configuration not stated),nt,nt,nt,-32,-5,42*,-5
Cc1ccc(/C=N/NC(=O)c2ccc3ccccc3c2)s1,nt,nt,nt,48,-132,82*,50*
O=C(CSc1cccc[n+]1[O-])c1cc2ccccc2o1,-31,-2,0,-28,-101,25*,-2
Oc1ccc2ccccc2c1N=Nc1ccccc1F,nt,0,1,6,-13,8,nt
O=C(N/N=C/c1ccco1)c1cc(-c2cccc(Br)c2)nc2ccccc12,2,-1,6,12,-7,-10,nt
O=C(Nc1nc(-c2ccccn2)cs1)c1ccc2c(c1)OCCO2,-110,-1,-2,-99,-2,28*,20
Oc1ccc(CCNc2ncnc3ccc(Cl)cc23)cc1,nt,nt,nt,42,-14,23*,10
Cc1ccc(N(C)S(=O)(=O)c2ccc(-c3cc(C)no3)s2)cc1,nt,nt,nt,35,-38,41*,5
COc1ccc(C2N(C(=O)CN3CCCC3)CCCN2S(=O)(=O)c2ccccc2)cc1 (configuration not stated),nt,nt,nt,-12,-26,-4,nt
O=C(CC(=O)c1ccccc1[N+](=O)[O-])c1ccccc1,nt,nt,nt,nt,-25,nt,nt
O=C(Nc1nc(-c2ccccc2)cs1)Nc1ccc(F)cc1F,-11,-1,4,-33,-63,-1,nt
CC(C)CNS(=O)(=O)c1ccc(CCC(=O)NCc2ccco2)cc1,-16,-3,2,-3,12,-2,nt
CCCC[C@H](CN[C@@H](CNC)[C@H](C)CC)NCCC12CCC(CC1)C2,nt,nt,nt,-22,-43,39*,102*
O=C(NCC1OCCc2ccccc21)c1cc(COc2c(F)cccc2F)on1 (configuration not stated),-4,98*,103*,36,-7,82*,-10
COc1cc(NC(=O)c2ccc([N+](=O)[O-])o2)ccc1NC(=O)c1ccco1,nt,nt,nt,-15,11,100*,20
CCOc1ccc(-c2cc(C(=O)N/N=C/c3cccnc3)c3ccccc3n2)cc1,nt,nt,nt,5,16,66*,45*
CCOc1ccc(S(=O)(=O)NCc2cccnc2)cc1NC(=O)c1ccccc1F,nt,nt,nt,26,-43,33*,7
COc1cc(/C=N/Nc2nc(C)nc3c2cnn3-c2ccccc2)ccc1O,50*,46*,51*,11,-14,32*,9
Cc1[nH]nc(Nc2ccc(Br)cc2)c1[N+](=O)[O-],nt,1,5,-137,-164,35*,18
COc1cc(/C=N/NC(=O)c2cccc(C)c2)ccc1OCC(=O)Nc1ccccc1,nt,nt,nt,nt,-128,nt,nt
COc1ccc(/C=N/NC(=O)c2cc3c(OC)ccc(OC)c3[nH]2)cc1O,nt,nt,nt,59,68*,40*,20
N=C(N)N=Nc1c(O)[nH]c2ccc(Br)cc12,-11,6,5,19,6,4,nt
CCOC(=O)/C(C#N)=N/Nc1c(C)n(C)n(-c2ccccc2)c1=O,9,0,7,-47,-3,-2,nt
SMILES,APP transl inh,Ba/F3 V617F tox,BaF3 tox,KLF5 inh,aSyn 5UTR inh,IEC-6 cytotox,IEC-6 tox confirm
O=C(N/N=C/c1c(O)ccc2ccccc12)c1ccc[n+](CCO)c1,0,1,-2,-14,-4,0,nt
CCOc1ccc2nc(NC3=NCN(CC4CCCO4)CN3)nc(C)c2c1 (configuration not stated),6,3,11,-4,nt,-1,nt
O=C(CN1C(=O)CCSc2ccc(S(=O)(=O)N3CCOCC3)cc21)Nc1cccc(F)c1,nt,nt,nt,-42,16,-10,nt
Cc1[nH]c2ccccc2c1/C=N/Nc1nc(Nc2ccccc2)nc(N2CCOCC2)n1,20,32*,41*,-36,7,76*,93*
CC(Nc1ncnc2sccc12)c1ccccc1 (configuration not stated),nt,nt,nt,-8,45,29*,27*
O=C(CNC(=O)Cc1cccc2ccccc12)NCc1ccc(F)cc1,nt,nt,nt,-9,15,0,nt
Cc1cccc(OCC(=O)NCC(=O)N/N=C/c2cc(Br)cc(Br)c2O)c1,nt,nt,nt,35,29,30*,18
CC(=O)Nc1cc(-c2ccc(Cl)cc2)[nH]n1,-11,-3,-5,-113,-141,2,nt
Cc1ccccc1NC(=O)CN1CCN(C(=O)c2ccco2)CC1,nt,nt,nt,-11,11,5,nt
O=C(Nc1cccnc1)c1ccco1,26,1,6,-8,-13,-4,nt
CC1CCC(=NNc2ccc(C(F)(F)F)cc2[N+](=O)[O-])CC1 (configuration not stated),10,6,10,-29,-3,7,nt
COc1ccc(N2CCN(CCCn3c(=S)[nH]c4ccccc4c3=O)CC2)cc1,nt,nt,nt,4,-6,43*,13
CC(C)c1ccc(NC(=O)NN2CCOCC2)cc1,-86,1,8,-143,-98,-2,nt
Cc1nc2ccc(NC(=O)c3cncc(Br)c3)cc2s1,nt,80*,60*,39,-87,88*,-4
CC(=O)/C(C#N)=C1\NC(=O)C(Cc2cc(Cl)ccc2Cl)S1 (configuration not stated),nt,-2,5,24,-2,74*,47*
COc1ccc(S(=O)(=O)N2CCC(C(N)=O)CC2)cc1C(=O)N1CCCCCC1,nt,nt,nt,-3,22,-1,nt
CCOC(=O)c1cnc(-n2nc(C)cc2C)nc1NCc1ccccc1,7,1,1,-16,27,8,nt
O=C1OC[C@H](Cc2ccc3c(c2)OCO3)/C1=C\c1ccc2c(c1)OCO2,nt,nt,nt,nt,-7,nt,nt
COc1cccc(CNc2ncc(C(=O)Nc3cc(OC)c(OC)c(OC)c3)c(C)n2)c1,nt,nt,nt,22,-22,30*,12
O=C(NCc1ccc(CNC(=O)c2ccco2)cc1)c1ccco1,nt,nt,nt,-38,2,0,nt
CC(=O)NC1CCCc2c1cnn2-c1ccc(C(C)(C)C)cc1 (configuration not stated),nt,nt,nt,-32,-10,-1,nt
O=C(O)CSc1cc(NS(=O)(=O)c2ccc(Br)cc2)c2ccccc2c1O,nt,nt,nt,-52,16,54*,-3
